# According to PubChem BioAssay (NCI):
# Compounds without any hit were thinned out: in the full panel of roughly 79,000, 15% have a hit. A number with no mark means an inactive call. Activity calls are given as the source filed them. Rule as the data show it: active = growth inhibition above about 70%; inactive = the rest.
# How the values were obtained:
# [1] = NCI Yeast Anticancer Drug Screen. Data for the rad50 strain (AID 155);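 also: 0% = growth of vehicle-only cultures of the same strain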; conditions: S. cerevisiae rad50 strain growth inhibition; at 50.0 µM; stronger effect = higher value
# Summary of the method: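 DNA repair mutant yeast, compound exposure, growth read-out; inhibition is taken relative to vehicle.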
# [2] = NCI Yeast Anticancer Drug Screen. Data for the mec2-1 strain (AID 157); conditions: S. cerevisiae mec2-1 strain, at 50.0 µM, stronger effect = higher value
# Summary of the method: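 Mutant yeast (mec2-1) grown with compound; growth inhibition relative to vehicle control reported.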
# [3] = NCI Yeast Anticancer Drug Screen. Data for the sgs1 mgt1 strain (AID 161);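 also: 0% = growth of cultures given vehicle only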; conditions: S. cerevisiae sgs1 mgt1 strain, at 50.0 µM, stronger effect = higher value
# Summary of the method: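 Compounds are added to genetically altered yeast, and growth is compared with cultures given vehicle alone to give percent inhibition.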
# [4] = NCI Yeast Anticancer Drug Screen. Data for the cln2 rad14 strain (AID 165);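 also: 0% = growth equal to vehicle treated cultures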; conditions: S. cerevisiae cln2 rad14 strain, at 50.0 µM, stronger effect = higher value
# Summary of the method: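 Readout is yeast growth inhibition versus vehicle-treated controls, using a strain with cln2 and rad14 alterations exposed to compound.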
# [5] = NCI Yeast Anticancer Drug Screen. Data for the bub3 strain (AID 167); conditions: S. cerevisiae bub3 mutant strain, at 50.0 µM, stronger effect = higher value
# Summary of the method: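 In this screen, a yeast mutant lacking normal mitotic checkpoint function is challenged with compound. Relative growth versus vehicle gives the inhibition value.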
# [6] = NCI Yeast Anticancer Drug Screen. Data for the mlh1 rad18 strain (AID 175); conditions: S. cerevisiae mlh1 rad18 strain growth inhibition; at 50.0 µM; stronger effect = higher value
# Summary of the method: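 Genetically defined yeast (DNA repair-deficient) exposed to compounds; growth inhibition determined relative to vehicle.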
Structure (SMILES),growth inhibition [1],growth inhibition [2],growth inhibition [3],growth inhibition [4],growth inhibition [5],growth inhibition [6]
O=C1OC[C@@H]2Cc3c([nH]c4ccccc34)[C@@H](c3cc(O)c(O)c(O)c3)N12,12.1%,-1.2%,20.8%,7.4%,10.7%,-51.6%
NC(Cc1ccccc1)c1cccc2c1CCCC2 (stereo unspecified),7.35%,-7.3%,-2.55%,-21.8%,24.4%,40.5%
C[C@@H]1C[C@@H]2c3cccc4c3c(cn4CO)C[C@H]2N(C)C1,8.55%,-24.6%,28.6%,3.4%,0.55%,8.15%
CC1CC[Si](C)(C)CC12C(=O)NC(=O)NC2=O (stereo unspecified),6.65%,1.95%,19.6%,-0.05%,10.1%,-7.05%
Cn1nc2ccc3nccc(NCCNCCCl)c3c2n1,6.95%,-30.8%,-22.1%,2.7%,-19.2%,-20.8%
COc1cc2cc(c1Cl)N(C)C(=O)CC(OC(=O)C(C)C)C1(C)OC1C(C)C1CC(O)(NC(=O)O1)C(OC)/C=C/C=C(C)C2 (stereo unspecified),-15.9%,-9.9%,-19.4%,-22.8%,-21.2%,-3.7%
CC1OC(OC2C(O)CC(OC3C(O)CC(OC4CCC5(C)C(CCC6C5CCC5(C)C(C7=CC(=O)OC7)C(O)CC65O)C4)OC3C)OC2C)CC(O)C1O (stereo unspecified),-12.8%,10.6%,-19.1%,-13.1%,-5.45%,27.6%
Oc1ccccc1C=NC1CCCCC1.Oc1ccccc1C=NC1CCCCC1.[Ni+2],38.6%,-9.25%,28.6%,-40.8%,-0.1%,-15.4%
O=C(Sc1c[nH]c(=O)[nH]c1=O)c1ccc(N(CCCl)CCCl)cc1,29.6%,-18.4%,19.9%,-24.8%,-6.3%,-1.05%
COc1cc(O)c2c(O)c3c(=O)cc(C)oc3cc2c1,-9.75%,-6.2%,20.6%,12.6%,-1.95%,-5.35%
CCOP(=O)(OCC)C(=O)N(CC)CC,12.2%,21.9%,10.6%,7.15%,20.8%,1.45%
[C-]#[O+].[C-]#[O+].[C-]#[O+].[Cr].c1ccc(P(CC[PH+](CC[PH+](CC[PH+](c2ccccc2)c2ccccc2)c2ccccc2)c2ccccc2)c2ccccc2)cc1 (stereo unspecified),36.3%,13.6%,41.5%,18.6%,33.8%,37.8%
CCOP(=O)(OCC)/C(C#N)=C/c1cnc[nH]1,-51.6%,-30.6%,-38%,-17.2%,-20.2%,-54.5%
CNCCc1cccs1,-27.6%,-6.4%,1.25%,-29.1%,6.15%,4.7%
CCOP(=O)(OCC)/C(C#N)=C/c1ccco1,-2.55%,-25.4%,-9.65%,21.8%,-16.5%,-21.8%
CN1CN(c2ccccc2)C2(CCN(CCCN(C)c3ccc(F)cc3)CC2)C1=O,0.1%,-0.4%,6.35%,5.85%,3.35%,17.3%
Nc1ccc2c(c1)[O][Sn]([c]1ccccc1)([c]1ccccc1)[O]C2=O,85.5% (active),89.5% (active),89.1% (active),89.2% (active),88.1% (active),89.3% (active)
N/C(=N\NS(=O)(=O)c1ccccc1)N[N+](=O)[O-],-3.1%,21.7%,7.05%,-8.55%,24.2%,7.25%
Nc1cc(S(=O)(=O)O)cc2cc(S(=O)(=O)O)c(N=Nc3ccc([As]=O)cc3)c(O)c12 (stereo unspecified),-11.1%,15.3%,-9.3%,-4.55%,6.05%,-5.3%
CC12CCC3C(CC(N4CC4)C4(O)CC(O)CCC34C)C1CCC2=O (stereo unspecified),15.6%,-10.2%,-3.85%,14.8%,-8%,-8%
N#CCc1ccc(CC#N)cc1,14.1%,-10.6%,-2.8%,16.6%,-5.1%,1.45%
